An excerpt weighted towards active compounds, which were near 1.2% of everything screened.
GSH fluor: compound fluorescence on glutathione beads, profiling panel, artefact control, biophysical, 488/530 nm, flow cytometry. GSH beads flow cytometry, compound fluorescence 488/530 nm; stronger effect = higher value. fluorescence (KMESF) at 10 µM. 190,000 tested, 0.25% active; in the data active = fluorescence above about 89;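 also: glutathione beads carrying GST-tagged Bcl family fusion proteins plus one bare bead set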
RGS16-Gao: modulators of RGS16 binding to Galphao, primary screen, biochemical, human proteins, multiplexed bead flow cytometry. binding response (% of control), % at 10 µM. 220,000 tested, 0.38% active. Regulator of G-protein signaling 16 (Homo sapiens) + Guanine nucleotide-binding protein …. bead-based flow cytometry RGS16-Galphao binding, fluorescence; actives lie on both sides. AID 1441, 2008;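 also: Galphao activated by GDP with aluminum fluoride before binding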
RGS7-Gao reg: RGS7-Galphao binding modulators, primary screen, biochemical, multiplexed bead flow cytometry; Guanine nucleotide-binding protein G(o) subunit alpha (Homo sapiens), P09471; actives lie on both sides; binding response (% of control), % at 10 µM; 220,000 tested, 0.35% active; AID 1439, 2008; in the data active = binding response below about 49% or above about 150%; inconclusive = no clear call, values can overlap the other calls; inactive = in between;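 also: fluorescent Galphao held in activated GDP-AlF4 state binding bead-coupled RGS7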
Target sequence (P09471 whole entry, looked up): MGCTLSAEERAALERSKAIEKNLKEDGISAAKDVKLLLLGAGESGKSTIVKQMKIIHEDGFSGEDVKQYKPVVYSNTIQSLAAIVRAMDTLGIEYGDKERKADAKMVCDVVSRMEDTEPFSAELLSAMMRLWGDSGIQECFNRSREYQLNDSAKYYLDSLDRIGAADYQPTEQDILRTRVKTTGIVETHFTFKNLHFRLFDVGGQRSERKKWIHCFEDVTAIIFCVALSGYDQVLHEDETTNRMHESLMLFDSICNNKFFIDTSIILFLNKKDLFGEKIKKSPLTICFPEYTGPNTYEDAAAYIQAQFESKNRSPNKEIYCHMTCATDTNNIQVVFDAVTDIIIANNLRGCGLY
RGS8-Gao: RGS8-Galphao binding modulators, primary screen, biochemical, multiplexed bead flow cytometry; Guanine nucleotide-binding protein G(o) subunit alpha (Homo sapiens), P09471; actives lie on both sides; response (percent of control binding), % at 10 µM; 220,000 tested, 0.34% active; AID 1423, 2008; in the data active = response below about 60% or above about 140%; inactive = in between;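 also: Galphao activated as the GDP aluminium fluoride complex binding bead-coupled RGS8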
Avidin bead fluor: green autofluorescence of compounds with avidin beads – biophysical, 488/530 nm, flow cytometry, artefact control, profiling panel. fluorescence (KMESF) at 10 µM. compound fluorescence 488/530 nm; stronger effect = higher value. AID 1775, 2009. 220,000 tested, 0.38% active; in the data active = fluorescence above about 47
RGS4-Gao reg: modulators of RGS4 binding to Galphao, primary screen, biochemical, multiplexed bead flow cytometry; actives lie on both sides; 220,000 tested, 0.33% active; AID 1415, 2008; binding response (% of control), % at 10 µM; in the data active = binding response below about 49% or above about 150%; inactive = in between;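 also: fluorescent Galphao activated with aluminum fluoride binding bead-coupled RGS4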
RGS-Gao: modulators of RGS–Galpha-o binding, primary screen, biochemical, multiplexed beads, flow cytometry, RGS4/7/8/16/19. AID 1504, 2009. 1,600 tested, 99% active. shares compounds with RGS16-Gao. RGS4–Galpha-o binding response, % at 10 µM. multiplexed bead flow cytometry;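 also: fluorescently labeled Galpha-o bound to GDP with aluminium fluoride binding biotinylated RGS beads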
Target sequence (P09471 whole entry, looked up): as above
Target sequence (P49798 whole entry, looked up): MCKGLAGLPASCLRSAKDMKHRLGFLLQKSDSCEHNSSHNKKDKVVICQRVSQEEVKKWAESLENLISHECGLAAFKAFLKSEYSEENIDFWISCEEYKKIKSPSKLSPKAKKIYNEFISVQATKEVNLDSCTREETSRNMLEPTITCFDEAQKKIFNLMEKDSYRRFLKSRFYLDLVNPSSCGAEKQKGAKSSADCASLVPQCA
Avidin counter: disruption of biotin probe capture by avidin, counter-screen for RGS protein interaction modulators, biochemical, flow cytometry, bead-based; inhibition, % at 10 µM; shares compounds with RGS16-Gao; 1,700 tested, under 10 active; streptavidin beads, fluorescein-biotin binding;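 active = inhibition above 50%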;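 also: median green fluorescence of gated singlet beads compared with DMSO control wells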
RGS8-Gao confirm: RGS8-Galphao binding modulators, confirmation, biochemical, multiplexed bead flow cytometry, single concentration. 1,700 tested, 3% active. AID 1836, 2009. shares compounds with RGS16-Gao. binding response (% of control), % at 10 µM. bead-based flow cytometry RGS8-Galphao binding, fluorescence; actives lie on both sides; in the data active = binding response below about 72% or above about 130%; inactive = in between;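 also: Galphao activated as GDP AlF4 complex before binding bead RGS8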
RGS7-Gao single: RGS7-Galphao binding modulators, confirmation, biochemical, multiplexed bead flow cytometry, single concentration; 1,700 tested, 7.8% active; bead-based flow cytometry RGS7-Galphao binding; actives lie on both sides; response (percent of control binding), % at 10 µM; shares compounds with RGS16-Gao; in the data active = response below about 75% or above about 130%; inactive = in between;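 also: fluorescent Galphao activated with GDP and aluminum fluoride binding bead-coupled RGS7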
RGS16-Gao single: modulators of RGS16-Galphao protein binding, confirmation, biochemical, single concentration, multiplexed bead flow cytometry; shares compounds with RGS16-Gao; bead-based flow cytometry; actives lie on both sides; response (% of control binding), % at 10 µM; 1,700 tested, 4% active; in the data active = response below about 74% or above about 130%; inactive = in between;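 also: Galphao activated as the GDP aluminium fluoride complex binding bead-coupled RGS16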
RGS4-Gao confirm: modulators of RGS4-Galphao protein binding, confirmation, biochemical, single concentration, multiplexed bead flow cytometry. shares compounds with RGS16-Gao. actives lie on both sides. binding response (% of control), % at 10 µM. 1,700 tested, 4% active. AID 1840, 2009; in the data active = binding response below about 74% or above about 130%; inactive = in between
RGS19-Gao single: regulators of RGS19-Galphao binding, confirmation, biochemical, single point, multiplexed bead flow cytometry | shares compounds with RGS16-Gao | bead-based flow cytometry RGS19-Galphao binding; actives lie on both sides | response (percent of control binding), % at 10 µM | 1,700 tested, 5% active | AID 1841, 2009; in the data active = response below about 50% or above about 160%; inactive = in between
Hits are given with their value; – = inactive; ? = inconclusive; · = no result given; [ ] = remark or other dose. Unless noted, no rule for the calls is given here.

SMILES	GSH fluor	RGS16-Gao	RGS7-Gao reg	RGS8-Gao	Avidin bead fluor	RGS4-Gao reg	Avidin counter	RGS8-Gao confirm	RGS7-Gao single	RGS16-Gao single	RGS4-Gao confirm	RGS19-Gao single	others
CC1CCCN(c2ccc(C(=O)Nc3cccnc3)cc2[N+](=O)[O-])C1 (stereo not drawn)	–	–	?	–	–	–	·	·	·	·	·	·
O=c1c2ccccc2sn1-c1cc(S(=O)(=O)N2CCOCC2)ccc1N1CCCC1	–	-21	–	41	–	–	–	38	–	10	–	4.4	RGS-Gao=86
CCOc1ccc(-n2nc3c(SCCN4CCCC4)nnc(C)c3c2C)cc1	–	202[activator]	210[activator]	–	–	183[activator]	–	–	–	–	–	–
O=C1CC(SC(=Nc2ccccc2)Nc2ccccc2)C(=O)N1c1ccc(Cl)cc1 (stereo not drawn)	–	–	–	–	–	–	·	·	·	·	·	·
CCCCN(C)C(=O)C1CCN(CCCc2ccccc2)CC1	–	–	170[activator]	–	291	–	·	·	·	·	·	·	RGS-Gao=121
Cc1ccc(CN(c2ccc(C(=O)Nc3cccnc3)cc2)S(C)(=O)=O)cc1	–	4.8	16	32	–	-2.8	–	–	–	–	–	–
COCCCNCCCOc1ccc(C)cc1Br	–	–	–	–	–	–	·	·	·	·	·	·
Nc1nc(-c2c[nH]c3ccccc23)cs1	–	–	–	–	–	–	·	·	·	·	·	·
COC(=O)Cc1c(C)nc2nc(NCc3ccc(Cl)cc3)[nH]n2c1=O	–	178[activator]	151[activator]	–	86	155[activator]	–	–	–	–	–	–
CCOC(=O)c1c(C)[nH]c(C(=O)Cn2nnc(-c3ccccc3Cl)n2)c1C	–	–	–	–	–	–	·	·	·	·	·	·
O=C(CSc1nnnn1-c1ccccc1)Nc1ncc2c(n1)CC(c1ccco1)CC2=O (stereo not drawn)	–	–	39	57	–	35	–	–	–	–	–	–
CCOC(=O)C1=C(C)N=C2SC(CC)C(=O)N2C1c1cccc(F)c1 (stereo not drawn)	–	·	·	·	·	·	–	–	–	–	–	–
Cc1nn(-c2cc(N3CCOCC3)ccc2[N+](=O)[O-])c(=O)c2ccccc12	–	–	161[activator]	–	67	–	–	–	–	–	–	–	RGS-Gao=110
COc1cc2c(C(=O)N3CCN(c4cccc(Cl)c4)CC3)cn(CC(C)C)c(=O)c2cc1OC	–	–	–	–	–	–	·	·	·	·	·	·
CC(C)CC(=O)OCC(=O)Nc1ccccc1Sc1ccccc1	–	–	–	–	–	–	·	·	·	·	·	·
CC1(C)COC2(OC1)C(=O)N(CN1CCOCC1)c1ccccc12	–	–	252[activator]	–	124	–	–	–	–	–	–	–	RGS-Gao=128
CC(C)CC(NC(=O)C(CC(C)C)NC(=O)C(Cc1ccc(OCc2ccccc2)cc1)NC(=O)OC(C)(C)C)C(N)=O (stereo not drawn)	–	–	–	–	–	–	·	·	·	·	·	·
CCc1ccc(S(=O)(=O)/N=C2\C=CC(=O)c3ccccc32)cc1	–	–	–	–	–	–	·	·	·	·	·	·
CCOC(=O)c1nnsc1N	·	–	?	–	–	–	·	·	·	·	·	·
Cc1ccc(-c2cc(C(=O)N3CCCc4ccccc43)no2)cc1	–	–	–	–	–	–	·	·	·	·	·	·
Cc1nn(C(C)C(=O)NCCCc2ccccc2)c(=O)c2cc3occc3n12 (stereo not drawn)	–	–	–	·	–	–	–	–	–	–	–	–
Clc1cccc(Cl)c1CO/N=C/c1c(-c2ccccc2)nc2n1CCS2	–	–	–	–	–	–	·	·	·	·	·	·
O=C(Nc1nnc(-c2ccccc2Cl)o1)c1cc2cc([N+](=O)[O-])ccc2s1	–	17	–	–	–	–	·	·	·	·	·	·	RGS-Gao=94
CCOC(=O)/C(=N\Nc1ccccc1)S(=O)(=O)c1ccccc1	–	·	·	·	·	·	–	–	–	–	–	–
O=C(CSc1nnc(-c2ccccc2)o1)Nc1ccccc1F	–	–	173[activator]	–	91	–	–	–	–	–	–	–	RGS-Gao=111
SMILES	GSH fluor	RGS16-Gao	RGS7-Gao reg	RGS8-Gao	Avidin bead fluor	RGS4-Gao reg	Avidin counter	RGS8-Gao confirm	RGS7-Gao single	RGS16-Gao single	RGS4-Gao confirm	RGS19-Gao single	others
CN(C(=S)Nc1ccc(Oc2ccccc2)cc1)C1CCCCC1	–	14.3	–	–	–	–	–	–	–	–	–	–	RGS-Gao=87.3
Cc1nn(-c2cccc(Cl)c2)c2nc(-c3ccncc3)cc(C(=O)N3CCOCC3)c12	–	–	–	–	–	–	·	·	·	·	·	·
COc1ccc(N2CCN(C(=O)c3c(C)nn(-c4ccccc4)c3C)CC2)cc1	–	–	–	–	–	–	·	·	·	·	·	·
COc1cc(-c2cc(C(=O)O)c3cc4c(cc3n2)OCCO4)cc(OC)c1OC	–	·	·	·	·	·	–	–	–	–	–	–
COc1ccccc1/C=C/CN1CCCC(CCC(=O)NCc2ccccc2F)C1 (stereo not drawn)	–	–	–	–	–	–	·	·	·	·	·	·
Cc1ccc(NS(=O)(=O)c2ccc(C(=O)N3CCCN(C)CC3)cc2)cc1	–	–	–	–	–	–	·	·	·	·	·	·
O=C(Nc1ccc(Nc2ccncc2)cc1)c1ccc(Nc2ccnc3ccc([N+](=O)[O-])cc23)cc1	·	–	?	59.1	–	24.3	–	–	–	–	–	–
CCOc1ccc(CCNC(=O)c2cc3sccc3n2C)cc1OCC	–	–	–	141.5[activator]	–	154.5[activator]	–	–	–	–	–	–
COc1ccc(CCNC(=O)/C(=C/c2cccnc2)NC(=O)c2ccccc2)cc1	–	226[activator]	–	–	–	–	–	–	–	–	–	–	RGS-Gao=110
